hNpr1 antagonist: human Npr1 receptor antagonism. P16066. Potency, µM (series often up to 46.3 µM), without a hit: top-dose activity change, negative = inhibition, most hits filed as inhibitors. 1.6% of 76,000 active. HEK293 hNpr1 GloSensor cGMP, ANP-stimulated luminescence; calls by dose curve; note: nearly all actives have a fitted effect of over 60% in size
Target sequence (P16066 whole entry, looked up): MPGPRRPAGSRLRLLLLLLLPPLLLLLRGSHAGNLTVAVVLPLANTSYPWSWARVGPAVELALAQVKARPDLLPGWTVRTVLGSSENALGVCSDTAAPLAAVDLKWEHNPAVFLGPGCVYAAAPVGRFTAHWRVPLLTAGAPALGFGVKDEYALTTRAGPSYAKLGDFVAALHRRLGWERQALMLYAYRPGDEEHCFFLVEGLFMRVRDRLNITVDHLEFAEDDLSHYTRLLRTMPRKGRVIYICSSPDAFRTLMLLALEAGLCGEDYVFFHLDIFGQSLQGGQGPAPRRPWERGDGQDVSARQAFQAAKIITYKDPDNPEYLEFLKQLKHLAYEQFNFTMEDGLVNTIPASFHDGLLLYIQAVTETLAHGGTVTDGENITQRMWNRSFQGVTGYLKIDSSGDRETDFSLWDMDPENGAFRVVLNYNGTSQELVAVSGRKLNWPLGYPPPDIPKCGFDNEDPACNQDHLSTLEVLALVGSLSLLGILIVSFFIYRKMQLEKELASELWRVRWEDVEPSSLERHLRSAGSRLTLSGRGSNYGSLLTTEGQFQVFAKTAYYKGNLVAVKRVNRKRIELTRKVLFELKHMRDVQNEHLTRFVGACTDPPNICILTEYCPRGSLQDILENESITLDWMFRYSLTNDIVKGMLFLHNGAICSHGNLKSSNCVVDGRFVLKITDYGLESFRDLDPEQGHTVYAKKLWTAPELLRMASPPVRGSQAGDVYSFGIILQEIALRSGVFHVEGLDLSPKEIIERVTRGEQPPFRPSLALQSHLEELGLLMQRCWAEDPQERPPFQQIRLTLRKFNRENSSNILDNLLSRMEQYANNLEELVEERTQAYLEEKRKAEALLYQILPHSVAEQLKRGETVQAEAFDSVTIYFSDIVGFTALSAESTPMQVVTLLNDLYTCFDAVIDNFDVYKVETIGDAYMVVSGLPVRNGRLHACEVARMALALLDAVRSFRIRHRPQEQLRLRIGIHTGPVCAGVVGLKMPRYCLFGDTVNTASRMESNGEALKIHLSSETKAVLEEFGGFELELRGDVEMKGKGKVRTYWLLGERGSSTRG
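HEK293 cells stably expressing human Npr1 and cGMP GloSensor pGS-40F, loaded 2 h with 2% GloSensor reagent, given compound 30 min at room temperature. Luminescence read before and 20 min after 0.1 nM hNppA.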
Luciferase inh: inhibitors of firefly (Photinus pyralis) luciferase; purified P. pyralis luciferase, luminescence, biochemical; Potency, µM (doses to about 115 µM), most hits filed as inhibitors; 2.5% of 76,000 active; note: nearly all actives have a fitted effect of over 65% in size
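Biochemical qHTS: compound (6-point titration) added to 10uM D-luciferin plus 10uM ATP in Tris acetate pH 7.5 buffer with Mg, Tween-20 and BSA, then purified enzyme at 10nM; light output imaged.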
HEK293 tox: cytotoxic compounds in HEK 293 cells | HEK 293 viability, ATP luminescence (CellTiter-Glo), 48-72 h | Potency, µM (doses to about 115 µM), inactives show at the highest dose activity change, negative = cytotoxicity, usual class: inhibitors | 6.6% of 94,000 active; note: nearly all actives have a fitted effect of over 60% in size
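qHTS cytotoxicity; HEK 293, 250 cells/well; compound pinned; 48 or 72 hr, 37 degree Celsius, 5% CO2, 95% humidity; CellTiter-Glo, 10 min RT; luminescence (ATP).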
3T3 cytotox: cytotoxic compounds in NIH 3T3 cells; NIH 3T3 viability, CellTiter-Glo ATP luminescence, 48-72 h; Potency, µM (series often up to 96.7 µM), for inactives: at the top dose activity change, negative = cytotoxicity, actives largely listed as inhibitors; 4.3% of 94,000 active; AID 1345082; note: nearly all actives have a fitted effect of over 55% in size
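Viability of NIH 3T3 cells after 48 or 72 hr compound treatment at 37 °C was assessed by CellTiter-Glo, with luminescence imaged following a 10 min room-temperature step.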
* hit, by the source's call; i = inactive; ? = inconclusive; / = no result given; [ ] = remark or other dose. Hits are enriched below; roughly 11% of the tested compounds scored in any of these assays. Unless noted, calls come from the whole dose curve; as a rule, active = well fitted curve in the direction sought with a large enough effect; inconclusive = small, poorly fitted or top-dose-only effect, or another doubt; inactive = no such curve, though single readings can be large; an effect the other way counts as inactive or inconclusive. % is set by controls: 0 for no effect and ±100 for the full control effect; potency is the fitted concentration of half-maximal effect.

SMILES	hNpr1 antagonist	Luciferase inh	HEK293 tox	3T3 cytotox
COCCN1CCCN(C(=O)c2cccc(OC)c2)c2ccccc21	-3.1%	i	?	-24.7%
O=C(c1cccnc1)N1CCOC[C@H](Oc2ccc(C(F)(F)F)cn2)C1	1.8%[70.6 µM]	i	-23.3%[172 µM]	-21.9%[138 µM]
CCc1nc2c(c(-c3ccc(O)cc3)n1)CCN(Cc1ccc(C)cc1)CC2	-6.9%	i	?	?
CN(C)Cc1ccc(-c2cc3c(ccn3Cc3cccnc3)c(C3=CCOCC3)n2)cc1	-8.6%[70.6 µM]	i	56.2µM*	25.1µM*
O=C(COc1ccccc1)N1CC[C@H](c2nnc(-c3ccccc3)o2)C1	5.6%[70.6 µM]	i	-1.2%[172 µM]	?
O=C(c1cccc(-c2ccccn2)c1)N1CCN(C(=O)C2CCCC2)CC1	/	/	-20.3%	-31.5%
Cc1ccc(S(=O)(=O)N2CCCC(Cn3c(C)nc4cccnc43)C2)c(C)c1 (centres undefined)	?	i	?	?
COCCC1(N(C)C)CCN(C(=O)c2ccncc2)CC1	/	/	1.9%	-3.9%
COC1CCOC2(CCN(C(=O)c3cc(-c4ccc(F)cc4)n[nH]3)CC2)C1 (centres undefined)	6.0%	i	-18.4%	?
Cc1ccccc1CC1(CO)CCCN(c2ccc(-c3nccn3C)nn2)C1 (centres undefined)	?	i	31.6µM*	?
O=C(CCc1ccccc1)N1CC(Oc2ccccc2-c2nc(-c3ccccc3)no2)C1	/	/	39.8µM*	35.5µM*
Cc1noc(C)c1-c1cc2cc(CN(C)C)oc2c(N2CCN(c3ccccn3)CC2)n1	-1.9%[70.6 µM]	i	44.7µM*	35.5µM*
Cn1ccnc1-c1cn(CC2(c3ccccc3F)CCCC2)nn1	-10.4%	i	?	?
COc1ccc(C2Cn3cnc(C(=O)N4CCC(C(=O)NCc5ccco5)CC4)c3CO2)cc1 (centres undefined)	-7.0%	i	3.5%	i
O=C(NCc1cc(F)ccc1F)C1CCN(C(=O)c2ncn3c2COC(c2ccc(F)cc2)C3)CC1 (centres undefined)	-0.3%	44.7µM*	-0.2%	-0.5%
COc1ccccc1-c1cc(C(=O)NCc2cccc(Cl)c2)nn2cccc12	/	/	44.7µM*	?
Cc1nn(-c2ccccc2)c2c1C(C)N(C1CCCN(C(=O)Cc3ccccn3)C1)C2=O (centres undefined)	/	/	?	-21.7%
COc1ccc2cc(C3CN(C(=O)c4ccc(C)cc4OC)CCO3)ccc2c1 (centres undefined)	?	22.4µM*	22.4µM*	44.7µM*
O=C(NCc1ccncc1)[C@@H]1C[C@@H](c2ccc(F)cc2)N(CCOc2ccccc2)C1	-15.1%[70.6 µM]	i	?	?
O=C(c1cccc(Cl)c1)N1CCC2(CC1)CC(=O)N(c1ccccc1)c1ccccc1O2	-8.0%	i	?	?
N#Cc1cccnc1-c1cccc(C(=O)NCCNC(=O)Cc2ccccn2)c1	/	/	-16.3%	-10.9%
CC(=O)Nc1ccccc1-c1c(C)nn2c1N(CCCc1ccccc1)CCC2	?	i	?	25.1µM*
O=C(c1cc(-c2ccc(F)cc2)nc2ccccc12)N1CCCC(c2nc(C3CCOCC3)no2)C1 (centres undefined)	8.9%	?	?	?
CN1CCN(CCNC(=O)c2ccc(-c3ccc(N4CCCCCC4)nc3)cc2)CC1	-16.9%	i	25.1µM*	14.1µM*
CN(C)C(=O)NC1CCN(C(=O)c2ccc(-c3ncccc3C#N)cc2)CC1	/	/	-3.5%	-6.3%
SMILES	hNpr1 antagonist	Luciferase inh	HEK293 tox	3T3 cytotox
C#CCNC(=O)[C@@H]1Cc2cn(CC#CC)c3cccc(c23)[C@H](CC(C)C)N1	-1.7%[70.6 µM]	i	?	?
c1cc2c(cc1-c1noc(-c3nc(-c4ccc5c(c4)OCO5)no3)n1)OCO2	-9.2%	i	12.9%	i
Cc1cc(C)c(CNC(=O)c2cc(-c3ccccc3C)cc3ncn(C)c23)c(=O)[nH]1	-4.6%[70.6 µM]	i	112µM*	?
COc1ccc(N2CCN(c3cc(C4CC(N)C4)nc(N)n3)CC2(C)C)cc1 (centres undefined)	-23.7%	i	22.4µM*	22.4µM*
COc1cccc(-c2cc3c(=O)n(CCNC(=O)Cc4cccc(F)c4)ccn3n2)c1	-2.5%	11.2µM*	?	?
O=C([C@H]1CCCN1C(=O)Nc1ccc(Cl)cc1)N1CCC(N2CCOC2=O)CC1	/	/	i	3.8%
CCC(C(=O)N1CCCN(c2cc(-c3ccc(OC)cc3)[nH]n2)CC1)c1ccccc1 (centres undefined)	-1.7%	i	39.8µM*	?
Cc1ccc(C(=O)N2CCC(c3n[nH]c(=O)n3Cc3ccc(F)cc3)CC2)cc1C	-2.6%	i	?	-25.5%
CN1CCN(c2cc(=O)c3ccnc(Nc4ccc(F)c(Cl)c4)c3o2)CC1	1.9%[70.6 µM]	i	?	100µM*
Cn1c(CO[C@H]2CN(Cc3cnc4ccccc4c3)C[C@H]2F)nc2ccccc21	?	i	79.4µM*	?
COc1ccc(C(=O)NCCn2ccn3nc(-c4cc(C)ccc4C)cc3c2=O)c(OC)c1	-21.5%	i	39.8µM*	?
COCC(=O)N[C@@H]1CN(Cc2ccc(F)cc2Cl)C[C@H]1CO	-0.5%	i	-1.9%	-6.3%
O=C(c1ccco1)N1CCC2(CC1)CC(OCC1CC1)CCO2 (centres undefined)	0.0%	i	4.7%	i
CC(=O)N1CCCN(c2ncnc3c2CN(C2CCC2)C(=O)CN3C)CC1	/	/	-9.2%	-12.4%
Cn1cccc1C(=O)N1CCCC(n2cc(-c3nc(-c4ccccc4)no3)nn2)C1 (centres undefined)	?	79.4µM*	?	?
Cc1ccccc1Nc1cnc2ccc(N3CCOCC3)nn12	?	i	56.2µM*	?
C[S+](=O)([O-])N1CCC(Cn2ccc3c(N4CCOCC4)nc(-c4cccc(C(N)=O)c4)cc32)CC1	-0.3%	i	-13.8%	?
CCN1c2cc(C(=O)Nc3ccc(C)c(Cl)c3)ccc2C(=O)N2CCCC21 (centres undefined)	0.0%	i	?	?
O=C(Nc1cnc(-c2ccc(F)cc2)nc1)c1ccco1	-20.3%	3.55µM*	?	-15.4%
O=C(NCc1cccc(C(F)(F)F)c1)c1nc2sccn2c1-c1cccc(C(F)(F)F)c1	/	/	35.5µM*	?
Cc1ccc(C(=O)N2CCCC(C(=O)N3CCC(N4CCOCC4=O)CC3)C2)cc1 (centres undefined)	/	/	-5.2%	-12.9%
C=CCOc1cc(C)c2c(c1C)[C@H](O)C([C@H](C)C(=O)N(C)Cc1ccccc1)CC2 (some centres undefined)	-4.5%[70.6 µM]	i	?	70.8µM*
O=C(Nc1ccc2c(c1)OCCO2)N1CCCC(Cn2cnc3cccnc32)C1 (centres undefined)	2.9%	28.2µM*	6.3%	-0.9%

From PubChem
